Reference: PubChem BioAssay
For some assays here: Measured potencies and affinities stand elsewhere. The source made the active and inactive calls. Unless noted, the rule behind the calls is not given here.

Columns and labels:
[1] = antimalarial activity against Dd2 strain (AID 2302;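 active = growth inhibition above 50% at the single 2 µM test dose, taken to imply half-maximal potency below 2 µM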;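 note: 0% = DMSO untreated growth and 100% = chloroquine plus artemisinin killed control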); settings: P. falciparum Dd2 in RBCs, LDH growth readout, 72 h; at 2 µM; active compounds read high
[2] = human hepatoma cell viability loss – ATP luminescence, cytotoxicity control for P. falciparum antimalarial project, primary screen (AID 2303;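 active = inhibition above 50%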;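 note: 0% = DMSO wells and 100% = digitonin-killed cells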); settings: HepG2 viability, 24-48 h, at 10 µM, active compounds read high
[3] = target: L-lactate dehydrogenase (Plasmodium falciparum (isolate CDC / Honduras)) (UniProt Q27743); assay: PfLDH activity inhibition – cell lysate, 3D7 strain, counter-screen for P. falciparum growth inhibition project (AID 2304);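 note: 0% = vehicle and 100% = reference inhibitor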; settings: P. falciparum 3D7 crude extract, LDH APAD/NBT absorbance; at 2 µM; active compounds read high
Sequence of L-lactate dehydrogenase (Plasmodium falciparum (isolate CDC / Honduras)) (Q27743 whole entry, looked up): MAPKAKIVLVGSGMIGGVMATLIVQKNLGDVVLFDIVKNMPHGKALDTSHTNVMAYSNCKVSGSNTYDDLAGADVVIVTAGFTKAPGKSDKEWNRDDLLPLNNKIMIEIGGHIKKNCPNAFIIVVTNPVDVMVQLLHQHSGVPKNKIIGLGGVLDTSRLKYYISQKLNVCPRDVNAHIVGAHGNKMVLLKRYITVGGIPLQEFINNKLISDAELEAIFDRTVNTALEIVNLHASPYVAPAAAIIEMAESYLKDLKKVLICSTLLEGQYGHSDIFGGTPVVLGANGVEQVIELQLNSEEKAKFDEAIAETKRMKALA

[4] = inhibition of 3D7 malaria parasite growth – strain 3D7 (AID 2306);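 note: 0% = DMSO wells and 100% = chloroquine plus artemisinin control wells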; settings: P. falciparum 3D7 erythrocytic growth, LDH absorbance, 72 h; at 2 µM; active compounds read high
[5] = target: Calcium-dependent protein kinase 1 (Plasmodium falciparum (isolate 3D7)) (UniProt P62344); assay: PfCDPK1 kinase inhibitors, biochemical, TCAMS library (AID 1159585; cut-off not given, nearly all actives have IC50 up to about 0.98 µM;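 note: inhibitors leave more ATP so luminescence rises with inhibition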); settings: recombinant PfCDPK1, Kinase-Glo ATP depletion luminescence
Sequence of Calcium-dependent protein kinase 1 (Plasmodium falciparum (isolate 3D7)) (P62344 whole entry, looked up): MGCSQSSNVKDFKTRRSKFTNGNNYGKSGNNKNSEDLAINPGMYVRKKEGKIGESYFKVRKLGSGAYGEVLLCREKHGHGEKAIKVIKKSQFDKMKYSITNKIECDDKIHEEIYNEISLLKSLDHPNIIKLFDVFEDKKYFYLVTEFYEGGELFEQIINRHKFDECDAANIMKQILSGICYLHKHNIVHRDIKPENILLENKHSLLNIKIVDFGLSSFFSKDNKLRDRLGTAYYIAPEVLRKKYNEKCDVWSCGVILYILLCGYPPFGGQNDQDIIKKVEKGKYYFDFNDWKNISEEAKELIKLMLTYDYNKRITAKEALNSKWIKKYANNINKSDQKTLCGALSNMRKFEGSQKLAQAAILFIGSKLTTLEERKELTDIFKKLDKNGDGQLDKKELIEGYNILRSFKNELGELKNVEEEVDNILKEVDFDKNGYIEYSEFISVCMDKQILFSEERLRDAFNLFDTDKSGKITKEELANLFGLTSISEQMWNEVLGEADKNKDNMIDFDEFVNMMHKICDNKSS

[6] = target: Plasmodium falciparum protein kinase 6 (PK6, PF3D7_1337100) (UniProt Q8IDW1); assay: PfPK6 kinase inhibitors, biochemical, TCAMS library (AID 1159586); settings: recombinant PfPK6, Kinase-Glo ATP depletion luminescence
Sequence of Plasmodium falciparum protein kinase 6 (PK6, PF3D7_1337100) (Q8IDW1 1-305): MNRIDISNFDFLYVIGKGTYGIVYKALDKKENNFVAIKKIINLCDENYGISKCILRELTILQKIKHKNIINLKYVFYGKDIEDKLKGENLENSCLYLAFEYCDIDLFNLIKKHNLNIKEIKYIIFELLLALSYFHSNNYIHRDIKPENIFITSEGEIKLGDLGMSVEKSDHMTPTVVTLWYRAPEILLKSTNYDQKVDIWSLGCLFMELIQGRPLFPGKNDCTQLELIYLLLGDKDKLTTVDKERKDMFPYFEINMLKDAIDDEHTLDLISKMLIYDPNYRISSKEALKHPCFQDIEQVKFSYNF

[7] = target: Protein kinase 7 (PK7), Plasmodium falciparum 3D7 (PF3D7_0213400) (UniProt Q7YTF7); assay: inhibition of Plasmodium PK7 catalytic activity – biochemical, TCAMS antimalarial set, Kinase-Glo luminescence (AID 1159587); settings: recombinant PfPK7, Kinase-Glo ATP depletion luminescence
Sequence of Protein kinase 7 (PK7), Plasmodium falciparum 3D7 (PF3D7_0213400) (Q7YTF7 1-343): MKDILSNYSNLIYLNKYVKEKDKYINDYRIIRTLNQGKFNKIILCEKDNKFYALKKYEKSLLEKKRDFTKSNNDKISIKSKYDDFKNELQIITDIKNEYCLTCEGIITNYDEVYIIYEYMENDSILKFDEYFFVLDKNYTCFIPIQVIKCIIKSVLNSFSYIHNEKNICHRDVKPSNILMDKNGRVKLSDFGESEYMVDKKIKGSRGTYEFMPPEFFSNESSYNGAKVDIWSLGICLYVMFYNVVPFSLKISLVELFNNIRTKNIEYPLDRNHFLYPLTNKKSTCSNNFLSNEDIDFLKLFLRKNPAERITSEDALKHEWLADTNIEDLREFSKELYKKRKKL

[8] = target: Calcium-dependent protein kinase 4 (Plasmodium falciparum (isolate 3D7)) (UniProt Q8IBS5); assay: PfCDPK4 kinase inhibitors, biochemical, TCAMS library (AID 1159588; cut-off not given, nearly all actives have IC50 up to about 0.91 µM); settings: recombinant PfCDPK4, Kinase-Glo ATP depletion luminescence
Sequence of Calcium-dependent protein kinase 4 (Plasmodium falciparum (isolate 3D7)) (Q8IBS5 whole entry, looked up): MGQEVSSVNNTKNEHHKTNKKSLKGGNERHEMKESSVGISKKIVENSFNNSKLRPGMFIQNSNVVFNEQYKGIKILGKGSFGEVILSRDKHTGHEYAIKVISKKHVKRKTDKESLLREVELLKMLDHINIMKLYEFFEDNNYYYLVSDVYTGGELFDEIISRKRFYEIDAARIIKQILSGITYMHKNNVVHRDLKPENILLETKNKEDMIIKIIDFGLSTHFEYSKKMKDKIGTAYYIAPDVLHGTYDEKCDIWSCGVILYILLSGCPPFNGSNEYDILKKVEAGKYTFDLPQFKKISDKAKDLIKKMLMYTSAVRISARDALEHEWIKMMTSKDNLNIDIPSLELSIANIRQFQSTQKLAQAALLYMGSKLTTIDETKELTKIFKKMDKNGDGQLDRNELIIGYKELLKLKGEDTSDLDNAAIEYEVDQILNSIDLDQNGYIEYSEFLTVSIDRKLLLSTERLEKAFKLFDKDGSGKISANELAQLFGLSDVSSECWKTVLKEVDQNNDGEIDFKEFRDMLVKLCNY

COc1ccc(NC(=O)NC2CCN(CCCOc3cc(C)nc4ccccc34)CC2)cc1OC
active: growth inhibition [4] 97%
inactive: growth inhibition [1] 9% | inhibition [2] 3% | inhibition [3] 2% | outcome [5] | outcome [6] | outcome [7] | outcome [8]

O=C(NC12CC3CC(CC(C3)C1)C2)C(=O)c1c[nH]c2ccccc12
active: growth inhibition [4] 97%
inactive: growth inhibition [1] 2% | inhibition [2] 16% | inhibition [3] 3% | outcome [5] | outcome [6] | outcome [7] | outcome [8]

Cc1ccccc1N1CCN(c2ccc(C(=O)Nc3ccccc3)cn2)CC1
active: growth inhibition [1] 69% | growth inhibition [4] 95%
inactive: inhibition [2] 44% | inhibition [3] -5% | outcome [5] | outcome [6] | outcome [7] | outcome [8]

CN(C)CCOc1cccc(-c2cnc(N)c(-c3nc4ccc(S(C)(=O)=O)cc4[nH]3)c2)c1
active: growth inhibition [1] 82% | growth inhibition [4] 100%
inactive: inhibition [2] 39% | inhibition [3] 1% | outcome [5] | outcome [6] | outcome [7] | outcome [8]

Nc1nccc2ccc(-c3ccnc(NCc4cccnc4)n3)cc12
active: growth inhibition [1] 95% | growth inhibition [4] 101%
inactive: inhibition [2] 11% | inhibition [3] -3% | outcome [5] | outcome [6] | outcome [7] | outcome [8]

CC(C)CCN1CCCN(Cc2cccc(NC(=O)c3ccc(Cl)c(Cl)c3)c2)CC1
inactive: growth inhibition [1] 13% | inhibition [2] 35% | inhibition [3] -1% | outcome [5] | outcome [6] | outcome [7] | outcome [8]
active: growth inhibition [4] 92%

Cn1nc(-c2ccccc2F)c2cc(C(=O)Nc3cccnc3)sc21
inactive: inhibition [2] 5% | inhibition [3] 3% | outcome [5] | outcome [6] | outcome [7] | outcome [8]
active: growth inhibition [1] 82% | growth inhibition [4] 92%

CCCCN1Cc2c(n(CC(=O)Nc3ccccc3)c3cc(-c4ccccc4)nn3c2=O)C1=O
inactive: inhibition [2] 1% | inhibition [3] -1% | outcome [5] | outcome [6] | outcome [7] | outcome [8]
active: growth inhibition [1] 60% | growth inhibition [4] 92%

c1cc(CN2CCN(CCN3CCOCC3)CC2)cc(-c2ccc(-c3nc4ccccc4[nH]3)cc2)c1
inactive: inhibition [2] 23% | inhibition [3] -8% | outcome [5] | outcome [6] | outcome [7] | outcome [8]
active: growth inhibition [1] 100% | growth inhibition [4] 100%

c1cncc(CNc2ncc(-c3ccsc3)c(-c3nccs3)n2)c1
active: growth inhibition [1] 63% | growth inhibition [4] 81%
inactive: inhibition [2] -6% | inhibition [3] 2% | outcome [5] | outcome [6] | outcome [7] | outcome [8]

c1cc(CNCC2CCN(CC3CCCCC3)CC2)cc(-n2ccnc2)c1
inactive: inhibition [2] 18% | inhibition [3] -1% | outcome [5] | outcome [6] | outcome [7] | outcome [8]
active: growth inhibition [1] 99% | growth inhibition [4] 102%

COc1nc(NCC(C)C)nc(Oc2ccc(=O)n(Cc3ccccc3)n2)n1
inactive: inhibition [2] 1% | inhibition [3] 5% | outcome [5] | outcome [6] | outcome [7] | outcome [8]
active: growth inhibition [1] 93% | growth inhibition [4] 97%

Cc1ccc(N2CCc3c(-c4cc5cccnc5nc4C)cc(C)nc32)c(Cl)c1
active: growth inhibition [1] 90% | growth inhibition [4] 96%
inactive: inhibition [2] -14% | inhibition [3] 3% | outcome [5] | outcome [6] | outcome [7] | outcome [8]

Nc1nc(F)nc2nc[nH]c12
inactive: growth inhibition [1] 25% | inhibition [3] -2% | outcome [5] | outcome [6] | outcome [7] | outcome [8]
active: inhibition [2] 78% | growth inhibition [4] 89%

O=C(Nc1cccc2ccccc12)N1CCc2cc3nccc(N4CCN5CCC[C@H]5C4)c3cc21
active: growth inhibition [1] 86% | growth inhibition [4] 99%
inactive: inhibition [2] 11% | inhibition [3] 0% | outcome [5] | outcome [6] | outcome [7] | outcome [8]

CCN(CC)CCN(CCCc1ccc(-c2ccc(C(F)(F)F)cc2)cc1)C(=O)Cn1c(CCc2cccc(F)c2F)nc(=O)c2c1CCC2
active: growth inhibition [4] 92%
inactive: growth inhibition [1] 27% | inhibition [2] 38% | inhibition [3] -2% | outcome [5] | outcome [6] | outcome [7] | outcome [8]

Cc1ccc2[nH]c3c(NCCCN(C)C)ncnc3c2c1
inactive: growth inhibition [1] -2% | inhibition [2] 1% | inhibition [3] -4% | outcome [5] | outcome [6] | outcome [7] | outcome [8]
active: growth inhibition [4] 99%

Cc1cc(CNCCCCCCCNCc2ccc(-c3ccccc3)cc2)ccc1O
inactive: growth inhibition [1] 6% | inhibition [2] 49% | inhibition [3] -2% | outcome [5] | outcome [6] | outcome [7] | outcome [8]
active: growth inhibition [4] 97%

Cc1ccccc1CN1CCCN(Cc2ccc(C(=O)Nc3ccc(Cl)cc3)cc2)CC1
active: growth inhibition [4] 93%
inactive: growth inhibition [1] 15% | inhibition [2] 48% | inhibition [3] 3% | outcome [5] | outcome [6] | outcome [7] | outcome [8]

COc1ccccc1N1CCN(c2cccc(F)c2C#N)CC1
inactive: inhibition [2] -2% | inhibition [3] -2% | outcome [5] | outcome [6] | outcome [7] | outcome [8]
active: growth inhibition [1] 59% | growth inhibition [4] 85%

CN(c1ccc2c(c1)nc(NC(=O)C1(c3cc(F)ccc3F)CC1)n2C)c1ccnc(Nc2cccc(CS(C)(=O)=O)c2)n1
active: growth inhibition [4] 89%
inactive: growth inhibition [1] 46% | inhibition [2] 42% | inhibition [3] 6% | outcome [5] | outcome [6] | outcome [7] | outcome [8]

CC1(C)N=C(N)N=C(N)N1c1cccc(I)c1
active: growth inhibition [1] 85% | inhibition [2] 68% | growth inhibition [4] 95%
inactive: inhibition [3] -2% | outcome [5] | outcome [6] | outcome [7] | outcome [8]

O=C(NC1CCC(CCN2Cc3ccc(Br)cc3C2)CC1)c1cccc(-c2cccnc2)c1 (stereo not given)
inactive: inhibition [2] 14% | inhibition [3] 5% | outcome [5] | outcome [6] | outcome [7] | outcome [8]
active: growth inhibition [1] 73% | growth inhibition [4] 99%

COc1ccc(CCNC(C)Cc2ccc(C(=O)Nc3ccc(CC(C)NCCc4cccc(Cl)c4)cc3)cc2)cc1 (stereo not given)
active: growth inhibition [1] 89% | inhibition [2] 99% | growth inhibition [4] 101%
inactive: inhibition [3] -10% | outcome [5] | outcome [6] | outcome [7] | outcome [8]

CCCCCN1CCCC(CNS(=O)(=O)c2ccc(C(=O)Nc3ccc(C(F)(F)F)cc3)cc2)C1 (stereo not given)
inactive: growth inhibition [1] -9% | inhibition [3] -2% | outcome [5] | outcome [6] | outcome [7] | outcome [8]
active: inhibition [2] 51% | growth inhibition [4] 94%

Cc1nn(-c2cccc(Cl)c2)c2c1C(C(=O)c1ccc3c(c1)OCO3)CC(=O)N2 (stereo not given)
active: growth inhibition [1] 95% | growth inhibition [4] 98%
inactive: inhibition [2] 5% | inhibition [3] -5% | outcome [5] | outcome [6] | outcome [7] | outcome [8]

CN(C)Cc1cccc(-c2ccc3ccnc(N)c3c2)c1
inactive: inhibition [2] 21% | inhibition [3] 3% | outcome [5] | outcome [6] | outcome [7] | outcome [8]
active: growth inhibition [1] 74% | growth inhibition [4] 99%

NC(N)=Nc1ccc(NC(=O)Nc2ccc(N=C(N)N)cc2)cc1
active: growth inhibition [1] 74% | growth inhibition [4] 85%
inactive: inhibition [2] -5% | inhibition [3] 1% | outcome [5] | outcome [6] | outcome [7] | outcome [8]

COc1cc2nc(NCCc3ccccc3)nc(NCCc3ccccc3)c2cc1OC
inactive: inhibition [3] 2% | outcome [5] | outcome [6] | outcome [7] | outcome [8]
active: growth inhibition [1] 100% | inhibition [2] 99% | growth inhibition [4] 101%

Cc1cc(CN2CCC(Nc3ncc(-c4ccsc4)c4nc(C(F)(F)F)ccc34)CC2)no1
active: growth inhibition [1] 67% | growth inhibition [4] 81%
inactive: inhibition [2] 8% | inhibition [3] -3% | outcome [5] | outcome [6] | outcome [7] | outcome [8]

NC(=O)c1ccc(C(=O)Nc2cccc(-c3ccc(-c4nc5ccc(C(F)(F)F)cc5[nH]4)cc3)c2)cc1
active: growth inhibition [4] 100%
inactive: growth inhibition [1] 31% | inhibition [2] 35% | inhibition [3] -1% | outcome [5] | outcome [6] | outcome [7] | outcome [8]

NS(=O)(=O)c1cccc(-c2ccc3nccc(-c4cccc(S(N)(=O)=O)c4)c3c2)c1
active: growth inhibition [1] 99% | growth inhibition [4] 98%
inactive: inhibition [2] 40% | inhibition [3] 4% | outcome [5] | outcome [6] | outcome [7] | outcome [8]

Cc1cc(C(F)(F)F)cc(-n2ncc(-c3ccc(C(=O)NCc4ccccc4N)cc3)c2N)n1
active: growth inhibition [1] 89% | growth inhibition [4] 99%
inactive: inhibition [2] 10% | inhibition [3] 3% | outcome [5] | outcome [6] | outcome [7] | outcome [8]

Cc1cnc(-c2cccc(C(=O)NC3CCC(CCN4CCc5ccc(C#N)cc5CC4)CC3)c2)[nH]1 (stereo not given)
inactive: inhibition [2] 23% | inhibition [3] 1% | outcome [5] | outcome [6] | outcome [7] | outcome [8]
active: growth inhibition [1] 69% | growth inhibition [4] 100%

CC1CCN(CCCNc2ccc(C(=O)Nc3ccc(C(F)(F)F)cc3)cc2[N+](=O)[O-])CC1
active: growth inhibition [1] 100% | inhibition [2] 62% | growth inhibition [4] 101%
inactive: inhibition [3] -3% | outcome [5] | outcome [6] | outcome [7] | outcome [8]

O=C(Nc1ccc(CCNCCCc2ccccc2)cc1)Nc1ccc(Cl)c(Cl)c1
inactive: inhibition [2] 33% | inhibition [3] -1% | outcome [5] | outcome [6] | outcome [7] | outcome [8]
active: growth inhibition [1] 99% | growth inhibition [4] 100%

O=C(Nc1cccc(-c2ccc(CN3CCCC3)cc2)c1)c1ccc(Cl)cc1
inactive: growth inhibition [1] 47% | inhibition [2] 29% | inhibition [3] -1% | outcome [5] | outcome [6] | outcome [7] | outcome [8]
active: growth inhibition [4] 100%

CCCCCCCN1CC[C@@H](CCCc2ccnc3ccc(OCCC4CCNCC4)cc23)[C@@H](CC)C1
inactive: inhibition [3] -4% | outcome [5] | outcome [6] | outcome [7] | outcome [8]
active: growth inhibition [1] 100% | inhibition [2] 94% | growth inhibition [4] 104%

Cc1cnc(CNCc2ccc(S(=O)(=O)Nc3ccc(Oc4cccc(Cl)c4)cc3)cc2)cn1
active: growth inhibition [4] 97%
inactive: growth inhibition [1] -1% | inhibition [2] 4% | inhibition [3] 7% | outcome [5] | outcome [6] | outcome [7] | outcome [8]

COc1cc2nc(NCCc3ccccc3)nc(NCc3cnn(C)c3C)c2cc1OC
inactive: inhibition [2] 13% | inhibition [3] 0% | outcome [5] | outcome [6] | outcome [7] | outcome [8]
active: growth inhibition [1] 94% | growth inhibition [4] 99%
